Assay [1] concerns DLD1. Put plainly: cell viability (CellTiter-Glo) relative to plate median (fraction of plate median); higher = more viable cells. As to conditions: 10 µM, treatment time 24 h. The procedure, abridged:
(§1)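 Colorectal cancer cell lines stably transduced with lentiviral TCF/Wnt firefly luciferase reporters (7TFP or TCF4/Wnt) were seeded in 384-well plates. 24 h later they received kinase inhibitor library compounds at a final 10 µM for 24 h. Parallel plates were read for firefly luciferase or CellTiterGlo luminescence on a Tecan F500 reader. Each well's signal was normalised to the plate median (webcellHTS2, additive, no log transformation), and the mean of two independent replicates is reported.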

In assay [2] the test system is HCT116. Described as above. As to conditions: 10 µM; treatment time 24 h; reporter: TCF4/Wnt. The procedure, abridged:
as §1

The test system of assay [3] is SW480. Described as above. The conditions noted are these: 10 µM; treatment time 24 h; reporter: 7TFP. The procedure, abridged: as §1
Assay [4] concerns DLD1. In words: TCF/Wnt firefly luciferase reporter signal relative to plate median (fraction of plate median); higher = higher Wnt reporter signal. The conditions noted are these: 10 µM, treatment time 24 h. The method in brief: as §1
(A reporter such as luciferase makes a cellular process visible.)

Assay [5] concerns HCT116. The description is as above. The conditions noted are these: 10 µM; treatment time 24 h; reporter: TCF4/Wnt. The procedure, abridged: as §1
For assay [6], the system named is SW480. Described as above. The conditions noted are these: 10 µM; treatment time 24 h; reporter: 7TFP. The method in brief: as §1

The results in this text go back to the supplement of paper PMC6522484.

± gives the standard deviation of the averaged measurements.

Consider `CCc1cc(Nc2nccc(-c3c(-c4ccc(OC)c(C(=O)Nc5c(F)cccc5F)c4)nc4ccccn34)n2)c(OC)cc1N1CCC(N2CCN(S(C)(=O)=O)CC2)CC1`, for which the cell viability in the assay with DLD1 [1] (reporter: 7TFP) came to 0.925 ± 0.059; in the assay with DLD1 [1] (reporter: TCF4/Wnt) it was 0.995 ± 0.12; in the assay on HCT116 [2], 1.1 ± 0.028; in the assay with SW480 [3], 0.974 ± 0.066. In addition, the “TCF/Wnt firefly luciferase reporter signal” value was found to be 0.939 ± 0.035 in the assay with DLD1 [4] (reporter: 7TFP), 0.977 ± 0.047 in the assay with DLD1 [4] (reporter: TCF4/Wnt), 1.25 ± 0.05 in the assay on HCT116 [5] and 1.24 ± 0.085 in the assay on SW480 [6].
`CNC(=O)c1ccc(C)c(-n2c(C)cc(OCc3ccc(F)cc3F)c(Br)c2=O)c1`: the cell viability in the assay with DLD1 [1] (reporter: 7TFP) turned out to be 1.07 ± 0.057; in the assay on DLD1 [1] (reporter: TCF4/Wnt), 1.015 ± 0.0071; in the assay with HCT116 [2], 1.05 ± 0.035; in the assay on SW480 [3], 0.868 ± 0.047. In addition, the “TCF/Wnt firefly luciferase reporter signal” value with DLD1 [4] (reporter: 7TFP) is 1.17 ± 0.24; in the assay with DLD1 [4] (reporter: TCF4/Wnt), 1.02 ± 0.061; in the assay with HCT116 [5], 0.81 ± 0.046; with SW480 [6], 1.02 ± 0.11.
Regarding `O=C(NC[C@H](O)CO)c1ccncc1Nc1ccc(I)cc1F`, the cell viability in the assay with DLD1 [1] (reporter: 7TFP) stood at 1.15 ± 0.078; with DLD1 [1] (reporter: TCF4/Wnt), 1.14 ± 0.071; with HCT116 [2], 0.817 ± 0.036; with SW480 [3], 1.14 ± 0.028. In addition, the “TCF/Wnt firefly luciferase reporter signal” value in the assay with DLD1 [4] (reporter: 7TFP) amounted to 1.71 ± 0.46; in the assay on DLD1 [4] (reporter: TCF4/Wnt) it was 1.73 ± 0.54; with HCT116 [5], 1.18 ± 0.32; in the assay on SW480 [6], 2.17 ± 0.11.
With `CO[C@H]1C[C@@H]2CC[C@@H](C)[C@@](O)(O2)C(=O)C(=O)N2CCCC[C@H]2C(=O)O[C@H]([C@H](C)C[C@@H]2CC[C@@H](OCCO)[C@H](OC)C2)CC(=O)[C@H](C)/C=C(\C)[C@@H](O)[C@@H](OC)C(=O)[C@H](C)C[C@H](C)/C=C/C=C/C=C/1C` [Everolimus (RAD001)], the cell viability in the assay with DLD1 [1] (reporter: 7TFP) worked out at 1.04 ± 0.11; in the assay on DLD1 [1] (reporter: TCF4/Wnt), 1.02 ± 0.028; in the assay on HCT116 [2], 0.974 ± 0.094; in the assay on SW480 [3], 1.26 ± 0.028. Moreover, the “TCF/Wnt firefly luciferase reporter signal” value with DLD1 [4] (reporter: 7TFP) is 0.893 ± 0.091; in the assay on DLD1 [4] (reporter: TCF4/Wnt), 1.05 ± 0.14; in the assay on HCT116 [5], 0.951 ± 0.15; with SW480 [6], 1.42 ± 0.057.
As for `O=C(Nc1cc(C(F)(F)F)cc(C(F)(F)F)c1)c1cc(Cl)ccc1O`, the cell viability came out at 0.48 ± 0.1 with DLD1 [1] (reporter: 7TFP), 0.618 ± 0.011 with DLD1 [1] (reporter: TCF4/Wnt), 0.303 ± 0.12 with HCT116 [2] and 0.477 ± 0.03 with SW480 [3]. Also, the “TCF/Wnt firefly luciferase reporter signal” value was determined as 0.473 ± 0.11 in the assay on DLD1 [4] (reporter: 7TFP), 1.47 ± 0.67 in the assay on DLD1 [4] (reporter: TCF4/Wnt), 0.133 ± 0.072 in the assay on HCT116 [5] and 0.3675 ± 0.0021 with SW480 [6].
With `O=C(NOCC(O)CO)c1cc(Br)c(F)c(F)c1Nc1ccc(I)cc1F` (stereo not drawn), the cell viability in the assay with DLD1 [1] (reporter: 7TFP) is 1.17 ± 0.12; in the assay on DLD1 [1] (reporter: TCF4/Wnt) it was 0.96 ± 0.13; in the assay with HCT116 [2] it was 0.891 ± 0.047; in the assay with SW480 [3] it was 1.19 ± 0.028. Besides, the “TCF/Wnt firefly luciferase reporter signal” value in the assay with DLD1 [4] (reporter: 7TFP) came out at 1.72 ± 0.38; with DLD1 [4] (reporter: TCF4/Wnt), 1.47 ± 0.16; in the assay with HCT116 [5] it was 1.95 ± 0.47; with SW480 [6] it was 2.33 ± 0.064.
Regarding `Cc1cc(C(=O)NOCCO)c(Nc2ccc(I)cc2F)n(C)c1=O`, the cell viability in the assay on DLD1 [1] (reporter: 7TFP) amounted to 1.19 ± 0.042; in the assay with DLD1 [1] (reporter: TCF4/Wnt), 1.15 ± 0.042; in the assay with HCT116 [2], 0.889 ± 0.075; with SW480 [3], 1.105 ± 0.0071. For the same compound, the “TCF/Wnt firefly luciferase reporter signal” value worked out at 1.635 ± 0.0071 with DLD1 [4] (reporter: 7TFP), 1.58 ± 0.25 with DLD1 [4] (reporter: TCF4/Wnt), 1.17 ± 0.13 in the assay with HCT116 [5] and 1.89 ± 0.22 in the assay on SW480 [6].
As for `COc1cc(Nc2c(C#N)cnc3cc(OCCCN4CCN(C)CC4)c(OC)cc23)c(Cl)cc1Cl` [Bosutinib (SKI-606)], the cell viability in the assay on DLD1 [1] (reporter: 7TFP) stood at 0.869 ± 0.034; in the assay with DLD1 [1] (reporter: TCF4/Wnt), 0.9025 ± 0.0021; with HCT116 [2] it was 0.864 ± 0.016; in the assay on SW480 [3] it was 0.995 ± 0.035. Further, the “TCF/Wnt firefly luciferase reporter signal” value in the assay on DLD1 [4] (reporter: 7TFP) amounted to 0.4675 ± 0.0035; in the assay on DLD1 [4] (reporter: TCF4/Wnt), 0.534 ± 0.021; in the assay with HCT116 [5], 0.242 ± 0.22; with SW480 [6], 0.648 ± 0.23.
In the case of `CC(C)NC[C@@H](C(=O)N1CCN(c2ncnc3c2[C@H](C)C[C@H]3O)CC1)c1ccc(Cl)cc1`, the cell viability was 0.947 ± 0.031 in the assay on DLD1 [1] (reporter: 7TFP), 1.1 ± 0.021 in the assay on DLD1 [1] (reporter: TCF4/Wnt), 0.917 ± 0.0092 in the assay on HCT116 [2] and 1.04 ± 0.042 in the assay on SW480 [3]. For the same compound, the “TCF/Wnt firefly luciferase reporter signal” value with DLD1 [4] (reporter: 7TFP) amounted to 0.922 ± 0.029; in the assay with DLD1 [4] (reporter: TCF4/Wnt), 0.951 ± 0.31; in the assay on HCT116 [5] it was 1.08 ± 0.27; in the assay on SW480 [6], 0.999 ± 0.016.
`CNC(=O)c1cc(Oc2ccc(NC(=O)Nc3cc(C(C)(C)C)nn3-c3ccc4ncccc4c3)c(F)c2)ccn1` [DCC-2036 (Rebastinib)]: the cell viability is 1.1 ± 0.13 in the assay with DLD1 [1] (reporter: 7TFP), 1.265 ± 0.0071 in the assay on DLD1 [1] (reporter: TCF4/Wnt), 0.985 ± 0.035 in the assay with HCT116 [2] and 1.08 ± 0.099 in the assay with SW480 [3]. Also, the “TCF/Wnt firefly luciferase reporter signal” value in the assay on DLD1 [4] (reporter: 7TFP) is 0.817 ± 0.021; with DLD1 [4] (reporter: TCF4/Wnt), 0.755 ± 0.047; with HCT116 [5] it was 0.895 ± 0.2; with SW480 [6], 0.746 ± 0.06.
For `Nc1nccc(Oc2ccc(NC(=O)c3c[nH]cc(-c4ccc(F)cc4)c3=O)cc2F)c1Cl`, the cell viability was found to be 1.16 ± 0.22 in the assay with DLD1 [1] (reporter: 7TFP), 1.01 ± 0.069 with DLD1 [1] (reporter: TCF4/Wnt), 1.12 ± 0.2 in the assay on HCT116 [2] and 0.886 ± 0.018 in the assay with SW480 [3]. The “TCF/Wnt firefly luciferase reporter signal” value was 1.07 ± 0.17 in the assay on DLD1 [4] (reporter: 7TFP), 0.826 ± 0.016 in the assay with DLD1 [4] (reporter: TCF4/Wnt), 0.766 ± 0.32 in the assay on HCT116 [5] and 0.549 ± 0.27 in the assay on SW480 [6].
